High-throughput results: PubChem, Broad Institute
Only some compounds are listed: those with a hit (about 3.4% of all), similar ones and a draw of the others.
LGR2 antag: inhibitors of bursicon-induced Drosophila LGR2 receptor cAMP signaling. HEK293 LGR2, CRE-luciferase, bursicon-stimulated, 4 h. inhibition, % at 9.99 µM. actives 0.35% (n = 380,000). AID 720647;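 active = drop in luminescence signal, shown as inhibition above about 50% in the replicate tests, limit read from the data, passing the limit was not always enough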;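 note: agonist challenge used bursicon conditioned medium at about half maximal strength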
EWS-Fli inh: EWS/Fli transcriptional activity inhibition; A673 NR0B1-luciferase reporter, viability-normalised; inhibition, % at 12.6 µM; actives 0.67% (n = 350,000);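 active = mean inhibition of at least 50% after viability correction, with every replicate also passing that limit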;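 note: firefly luciferase signal divided by Alamar Blue viability fluorescence both relative to DMSO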
SIRT5 block: blocks human SIRT5 desuccinylation of peptide. Purified SirT5, succinyl-peptide AMC, trypsin-coupled fluorescence. inhibition, % at 15 µM. actives 1.1% (n = 330,000); in the data active = inhibition above about 15%
Target sequence (Q9NXA8 whole entry, looked up): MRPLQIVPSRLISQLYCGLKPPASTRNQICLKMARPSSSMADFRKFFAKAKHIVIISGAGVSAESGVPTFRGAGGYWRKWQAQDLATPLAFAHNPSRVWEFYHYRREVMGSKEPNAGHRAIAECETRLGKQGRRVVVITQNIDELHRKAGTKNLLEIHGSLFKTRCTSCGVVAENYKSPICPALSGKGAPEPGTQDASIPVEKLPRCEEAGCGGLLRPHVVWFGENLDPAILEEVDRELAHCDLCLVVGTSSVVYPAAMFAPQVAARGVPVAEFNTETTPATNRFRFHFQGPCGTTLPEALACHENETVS
PAX8 inh HTS: PAX8 transcriptional activity inhibition | RMG-I TPO-luciferase reporter, SteadyGlo, 24 h | inhibition, % at 12.6 µM | actives 1.2% (n = 360,000);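 active = mean replicate inhibition at least 60% with every replicate also reaching 60%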;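 note: luciferase light reporting Pax8 driven TPO promoter activity; plate controls were median of neutral control wells for no effect and mitoxantrone controls for full effect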
rRNA inh HTS: inhibitors of bacterial rRNA selective over humanized ribosomes; E. coli WT GFP vs humanized-ribosome RFP mutants, fluorescence, 24 h; stronger effect = lower value; DMSO median 0, no signal -100; GFP signal change (wild-type ribosome), % (concentration not given with the values); actives 1.6% (n = 350,000); AID 720706;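 active = significant combined selectivity score with lowered wild-type GFP, culture density cut under 30%, mutant RFP and density less affected; inactive = any of these conditions unmet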
PGC1a acetyl inh: lowers PGC1a acetylation signal in U2OS cells. AlphaScreen anti-acetyl-lysine; with virally co-expressed GCN5 acetyltransferase. inhibition, % at 15.6 µM. actives 0.17% (n = 350,000);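 active = every replicate shows inhibition of at least 40%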;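 note: 0% = neutral control wells and 100% = positive control wells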
An asterisk follows results filed as active.

`COc1ccc(S(=O)(=O)N[C@H]2C=C[C@@H](CC(=O)N3CCC(Cc4ccccc4)CC3)O[C@H]2CO)cc1` gave LGR2 antag 8.4, EWS-Fli inh 5.8, SIRT5 block 3.4, PAX8 inh HTS 16.6, rRNA inh HTS -4.7 and PGC1a acetyl inh -10.1.
CC(C)CC#Cc1ccc2c(c1)O[C@H](CN(C)Cc1ccc3c(c1)OCO3)[C@H](C)CN([C@H](C)CO)S2(=O)=O was read as EWS-Fli inh 18.6, SIRT5 block 14.2*, rRNA inh HTS 0.8 and PGC1a acetyl inh -3.6.
Screening COc1ccc([Si](C)(C)[C@@H]2[C@@H](CCO)O[C@]3(C(=O)N(Cc4ccc(N5CCOC5=O)cc4)c4ccccc43)[C@H]2C)cc1 returned EWS-Fli inh 34.2, SIRT5 block 7.3, PAX8 inh HTS 96.7* and PGC1a acetyl inh -5.1.
For CC(=O)Nc1ccc(NC(=O)c2ccc(NS(=O)(=O)c3cc(C(C)(C)C)cc(C)c3C)cc2)cc1 the results were LGR2 antag 2.7, EWS-Fli inh 8.6, PAX8 inh HTS 67.5* and rRNA inh HTS 18.0.
`CCCc1cn(CC[C@H]2CC[C@@H](NC(=O)CCN3CCCCC3)[C@@H](CO)O2)nn1` gave LGR2 antag 2.8, EWS-Fli inh 0.5, SIRT5 block 1.5, PAX8 inh HTS 6.8, rRNA inh HTS 0.9 and PGC1a acetyl inh 1.4.
`COCC(=O)N1CCCCN2[C@H](C1)[C@@H](c1ccc(-c3ccc(C)cc3)cc1)[C@@H]2CO` gave LGR2 antag -24.2, EWS-Fli inh 2.1, PAX8 inh HTS 115.4*, rRNA inh HTS -1.5 and PGC1a acetyl inh -0.1.
For COc1ccccc1-c1ccc2c(c1)O[C@H](CN(C)C)[C@H](C)CN([C@@H](C)CO)S2(=O)=O the results were LGR2 antag -15.6, EWS-Fli inh 0.0, SIRT5 block -9.5, rRNA inh HTS 4.8 and PGC1a acetyl inh 2.0.
`Cc1c(C(=O)O)oc2ccc(S(=O)(=O)NCc3ccc(F)cc3)cc12` gave LGR2 antag -0.2 and PGC1a acetyl inh 5.8.
Cc1noc(C)c1S(=O)(=O)N(C)C[C@@H]1OCCCC[C@H](C)Oc2ccc(NS(=O)(=O)c3ccccc3)cc2C(=O)N([C@@H](C)CO)C[C@H]1C was read as LGR2 antag -7.0, EWS-Fli inh 1.5, SIRT5 block 0.9, PAX8 inh HTS -16.5, rRNA inh HTS -1.3 and PGC1a acetyl inh 7.8.
`CCN1CCS/C1=C/C=C/C1=[N+](CC)CCS1` gave PGC1a acetyl inh 9.2.
For COc1ccc(S(=O)(=O)N(C)C[C@@H]2Oc3ccc(NC(=O)C4CCCCC4)cc3C(=O)N([C@@H](C)CO)C[C@@H]2C)cc1 the results were LGR2 antag 0.7, EWS-Fli inh 1.4, SIRT5 block 6.3, rRNA inh HTS -4.0 and PGC1a acetyl inh 0.4.
Cc1cc(C)cc(CSCC(=O)N/N=C/c2ccc(OCC(=O)NCc3ccco3)cc2)c1 was read as LGR2 antag -3.0, EWS-Fli inh 11.4, SIRT5 block 19.7*, rRNA inh HTS 2.6 and PGC1a acetyl inh -10.1.
CC=Cc1ccc2n(c1=O)C[C@@H]1[C@@H](CO)[C@H](C(=O)NCCC)N(C(=O)CC)[C@H]21 (mixture of isomers) was read as LGR2 antag 5.6, EWS-Fli inh -1.4, SIRT5 block -0.4, PAX8 inh HTS -1.9, rRNA inh HTS -0.6 and PGC1a acetyl inh 0.2.
Cc1noc(C)c1NC(=O)N(C)C[C@H]1Oc2c(NC(=O)CCCCCC(=O)Nc3ccccc3N)cccc2C(=O)N([C@H](C)CO)C[C@@H]1C was read as LGR2 antag 22.9, EWS-Fli inh 2.1, PAX8 inh HTS 5.8, rRNA inh HTS 1.6 and PGC1a acetyl inh 9.0.
Screening COc1ccc(CNC(=O)c2c(C)oc3c2C(=O)c2ccccc2C3=O)cc1 returned LGR2 antag 76.7*, EWS-Fli inh 32.5, SIRT5 block -1.1, PAX8 inh HTS 28.1, rRNA inh HTS -31.9 and PGC1a acetyl inh 17.2.
`COc1ccc(NC(=O)C(OC(=O)c2ccccc2)c2cccs2)cc1` (stereo not drawn) gave EWS-Fli inh -71.3, SIRT5 block 3.8, PAX8 inh HTS -73.3 and PGC1a acetyl inh -1.4.
`COCC#Cc1ccc2c(c1)O[C@H](CN(C)S(C)(=O)=O)[C@@H](C)CN([C@@H](C)CO)S2(=O)=O` gave LGR2 antag -6.6, EWS-Fli inh -5.3, SIRT5 block -0.2, rRNA inh HTS 5.8 and PGC1a acetyl inh -15.1.
Fc1ccc(NC(=S)N2CCN(c3ccccn3)CC2)cc1Cl was read as LGR2 antag 3.4, EWS-Fli inh 5.2, SIRT5 block -2.8, PAX8 inh HTS -7.7, rRNA inh HTS -21.8* and PGC1a acetyl inh -8.0.
For COc1cc(/C=N/Nc2ncnc3sc4c(c23)CCC4)ccc1O the results were LGR2 antag -25.5, EWS-Fli inh 21.5, SIRT5 block -8.2, PAX8 inh HTS -3.2, rRNA inh HTS -20.0* and PGC1a acetyl inh 5.1.
`C[C@H](NC(=O)C[C@@H]1CC[C@H]2[C@@H](COC[C@@H](O)CN2Cc2ccc(C(F)(F)F)cc2)O1)c1ccccc1` gave LGR2 antag -28.8, EWS-Fli inh 0.1, SIRT5 block 16.6*, PAX8 inh HTS 11.9, rRNA inh HTS 0.7 and PGC1a acetyl inh -5.3.
For CCCCn1nc(C(=O)Nc2cc(C(F)(F)F)ccc2N2CCOCC2)ccc1=O the results were LGR2 antag 4.8, EWS-Fli inh 14.2, SIRT5 block -1.5, PAX8 inh HTS 93.4*, rRNA inh HTS -35.5 and PGC1a acetyl inh -0.1.
For COCC#Cc1ccc2c(c1)O[C@@H](CN(C)S(=O)(=O)c1ccc(F)cc1)[C@H](C)CN([C@H](C)CO)S2(=O)=O the results were LGR2 antag 2.6, EWS-Fli inh 0.0, SIRT5 block 5.0, rRNA inh HTS -1.4 and PGC1a acetyl inh -3.9.
For O=C(CSc1nc2ccc(Cl)cc2[nH]1)c1cccs1 the results were LGR2 antag -54.6, EWS-Fli inh -105.0, SIRT5 block -0.5, PAX8 inh HTS -12.5 and rRNA inh HTS -24.6*.
Screening O=C1/C(=C/c2cccnc2)CCC/C1=C\c1cccnc1 returned LGR2 antag 90.1*, EWS-Fli inh 54.2*, SIRT5 block 1.0, PAX8 inh HTS -12.6 and rRNA inh HTS -20.9.
C[C@H]1CN([C@@H](C)CO)C(=O)c2cc(NC(=O)Cc3cn(C)c4ccccc34)ccc2O[C@H]1CN(C)Cc1ccc(C(=O)Nc2ccccc2N)cc1 was read as LGR2 antag 13.4, EWS-Fli inh 31.9, SIRT5 block 20.3*, rRNA inh HTS -5.5 and PGC1a acetyl inh 11.8.
Screening C[C@H]1CN([C@@H](C)CO)C(=O)c2cc(-c3ccc(F)cc3)cnc2O[C@@H]1CN(C)C(=O)NC1CCCC1 returned LGR2 antag 19.9, EWS-Fli inh -4.4, SIRT5 block -5.5, PAX8 inh HTS -7.6, rRNA inh HTS 0.4 and PGC1a acetyl inh 8.7.
Screening O=C(NC1CCCC1)N[C@@H]1CC[C@@H](CC(=O)N2CCOCC2)O[C@H]1CO returned LGR2 antag 10.2, EWS-Fli inh 3.1, SIRT5 block -3.1, PAX8 inh HTS -16.5, rRNA inh HTS 3.7 and PGC1a acetyl inh 4.8.
Screening COc1ccc(NC(=O)Nc2ccc3c(c2)CC(=O)N([C@H](C)CO)C[C@@H](C)[C@H](CN(C)Cc2ccc(Oc4ccccc4)cc2)O3)cc1 returned LGR2 antag 1.7, EWS-Fli inh -13.0, SIRT5 block 10.6, PAX8 inh HTS -49.2, rRNA inh HTS 2.4 and PGC1a acetyl inh 1.8.
